Experimental data published in PubChem BioAssay.
“And” between values parts separate entries of the source, which are not always exact repeats. Equal values may be shown once. The source made the active and inactive calls.

Tests used:
[1] = tested on: Plasmodium falciparum Sir2 (PF13_0152, Sir2A); assay: pfSir2 binders on small-molecule microarrays, primary screen, biochemical, small-molecule microarray, 635 nm fluorescence (AID 1098); conditions: small-molecule microarray binding, fluorescence 635 nm; higher = more signal;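 further: score merges spot fluorescence intensity with its signal-to-noise ratio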
[2] = small-molecule microarray binders of probe aDKK1, primary screen, biochemical, biotinylated probe, 635/667 nm fluorescence (AID 1099); conditions: higher = more signal;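 further: score merges 667nm spot fluorescence with signal to noise across triplicate slides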
[3] = small-molecule microarray binders of probe aCHRDL2, primary screen, biochemical, biotinylated probe, 635/667 nm fluorescence (AID 1100); conditions: higher = more signal
[4] = splicing luciferase reporter signal modulators, primary screen, spliceosome inhibition project, cell-based, HEK293, splice +/- reporter (AID 1101); conditions: luminescence, 24 h, higher = more signal, called active from +8 up or from −8 down;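 further: HEK293 cells carrying a splicing-competent luciferase reporter gene; test concentration not given here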
[5] = biological target: Fibroblast growth factor 10 (Homo sapiens) (UniProt O15520); assay: FGF10 binders on small-molecule microarrays, primary screen, biochemical, small-molecule microarray, 635 nm fluorescence (AID 1102); conditions: FGF10 binding, fluorescence 635 nm, higher = more signal
[6] = tested on: glycogen synthase kinase-3 (GSK3A per assay name; protocol says GSK3B); assay: GSK3 binders on small-molecule microarrays, primary screen, biochemical, small-molecule microarray, 635 nm fluorescence, GSK3A (AID 1103); conditions: small-molecule microarray binding, fluorescence 635 nm; higher = more signal; further: the record names both GSK3A and GSK3B
[7] = biological target: Epidermal growth factor receptor (Homo sapiens) (UniProt P00533); assay: EGFR binders on small-molecule microarrays, primary screen, biochemical, small-molecule microarray, 635 nm fluorescence (AID 1104); conditions: EGFR binding, higher = more signal;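 further: score merges 667 nm emission intensity with spot signal to noise over triplicate slides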
[8] = biological target: Follistatin-related protein 3 (Homo sapiens) (UniProt O95633); assay: FSTL3 binders on small-molecule microarrays, primary screen, biochemical, small-molecule microarray, 635 nm fluorescence (AID 1105); conditions: FSTL3 binding, higher = more signal;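 further: score merges emission near 667 nm and signal to noise per printed spot across three slides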
[9] = biological target: Dickkopf-related protein 1 (Homo sapiens) (UniProt O94907); assay: DKK1 binders on small-molecule microarrays, primary screen, biochemical, small-molecule microarray, 635 nm fluorescence scan (AID 1106); conditions: DKK1 binding, higher = more signal;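 further: score merges emission near 667 nm with signal to noise over three replicate slides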
[10] = tested on: Inhibin beta A chain (activin A); assay: INHBA (activin A) binders on microarrays, primary screen, biochemical, small-molecule microarray, 635 nm fluorescence scan (AID 1107); conditions: small-molecule microarray binding, higher = more signal;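 further: mouse activin A protein probed at 4.33 µg/mL on printed slides; score merges bound-protein fluorescence near 667 nm with spot signal-to-noise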
[11] = tested on: Human papillomavirus type 1a protein E7 (residues 44-93); assay: HPV1a E7 fragment binders on microarrays, primary screen, biochemical, small-molecule microarray, residues 44-93, 635 nm fluorescence (AID 1108); conditions: small-molecule microarray binding, fluorescence 635 nm; higher = more signal;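 further: E7 fragment applied at 1 µg/mL in TBST for 1 h at 4 C; score combines spot fluorescence with its signal to noise ratio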
[12] = modulators of HCV replicon luciferase signal, primary screen, HCV replication inhibitor project, Huh7 cells, luciferase reporter (AID 1109); conditions: 48 h, higher = more signal;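 further: huh7 hepatoma cells harbouring a luciferase neomycin HCV replicon reporter; luciferase luminescence as measure of HCV replicon replication; test concentration not given here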
[13] = biological target: Left-right determination factor 2 (Homo sapiens) (UniProt O00292); assay: LEFTY2 binders on small-molecule microarrays, primary screen, biochemical, small-molecule microarray, 635 nm fluorescence scan (AID 1110); conditions: LEFTY2 binding, higher = more signal
[14] = biological target: Calmodulin-1 (Homo sapiens) (UniProt P0DP23); assay: CALM1 binders on microarrays, EGTA buffer, profiling panel, biochemical, small-molecule microarray, Cy5-labelled CALM1 (AID 1111); conditions: Cy5-CALM1 binding fluorescence, higher = more signal;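 further: labelled calmodulin applied in Tris saline Tween buffer holding calcium plus EGTA and DTT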
[15] = biological target: Calmodulin-1 (Homo sapiens) (UniProt P0DP23); assay: calcium-bound CALM1 binders on microarrays, profiling panel, artefact control for SMM control-protein annotation, biochemical, small-molecule microarray, Cy5-labelled CALM1, plus calcium (AID 1112); conditions: Cy5-CALM1 binding fluorescence, higher = more signal;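 further: score merges spot fluorescence with signal to noise from triplicate slides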
[16] = small-molecule microarray binders of probe aWnt5a, primary screen, biochemical, biotinylated probe, 635/667 nm fluorescence (AID 1113); conditions: higher = more signal;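 further: score merges 667 nm fluorescence intensity with signal-to-noise per printed feature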
[17] = small-molecule microarray binders of probe aShh, primary screen, biochemical, biotinylated probe, 635/667 nm fluorescence (AID 1114); conditions: higher = more signal;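 further: probe is biotin-labelled aShh protein from a stem cell growth factor screen; measures binding of labelled protein to compounds printed on the slide; score merges feature fluorescence at 667 nm with signal-to-noise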
[18] = small-molecule microarray binders of probe aNog, primary screen, biochemical, biotinylated probe, 635/667 nm fluorescence (AID 1115); conditions: higher = more signal;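 further: probe is biotinylated aNog protein used at 0.15 µg/mL for 1 h at 4 C; z-score combines 667 nm fluorescence of each spot with its signal to noise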
[19] = biological target: Torsin-1A-interacting protein 1 (Homo sapiens) (UniProt Q5JTV8); assay: LAP1 binders from COS7 cell lysate, primary screen, small-molecule microarray, 635/667 nm fluorescence (AID 1116); conditions: COS7-hLAP1 lysate binding, 635 nm fluorescence, higher = more signal
[20] = biological target: Alpha-bungarotoxin (Bungarus multicinctus) (UniProt P60615); assay: alpha-bungarotoxin binders on microarray, profiling panel, artefact control for SMM control protein annotation, biochemical, small-molecule microarray, Alexa647 label, 635/667 nm fluorescence (AID 1117); conditions: alpha-BTX-A647 binding fluorescence, higher = more signal
Chain of Alpha-bungarotoxin (Bungarus multicinctus) (P60615 whole entry, looked up): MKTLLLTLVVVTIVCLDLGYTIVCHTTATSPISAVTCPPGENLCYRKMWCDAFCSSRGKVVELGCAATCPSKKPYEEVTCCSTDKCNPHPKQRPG

Chain of Follistatin-related protein 3 (Homo sapiens) (O95633 whole entry, looked up): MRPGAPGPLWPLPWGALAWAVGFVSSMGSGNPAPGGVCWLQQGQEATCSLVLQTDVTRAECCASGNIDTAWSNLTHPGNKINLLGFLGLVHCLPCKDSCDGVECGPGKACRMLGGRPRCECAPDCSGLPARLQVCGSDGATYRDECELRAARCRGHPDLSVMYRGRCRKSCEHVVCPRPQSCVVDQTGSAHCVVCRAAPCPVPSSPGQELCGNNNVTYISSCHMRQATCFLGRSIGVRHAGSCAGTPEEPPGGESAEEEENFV
Chain of Epidermal growth factor receptor (Homo sapiens) (P00533 whole entry, looked up): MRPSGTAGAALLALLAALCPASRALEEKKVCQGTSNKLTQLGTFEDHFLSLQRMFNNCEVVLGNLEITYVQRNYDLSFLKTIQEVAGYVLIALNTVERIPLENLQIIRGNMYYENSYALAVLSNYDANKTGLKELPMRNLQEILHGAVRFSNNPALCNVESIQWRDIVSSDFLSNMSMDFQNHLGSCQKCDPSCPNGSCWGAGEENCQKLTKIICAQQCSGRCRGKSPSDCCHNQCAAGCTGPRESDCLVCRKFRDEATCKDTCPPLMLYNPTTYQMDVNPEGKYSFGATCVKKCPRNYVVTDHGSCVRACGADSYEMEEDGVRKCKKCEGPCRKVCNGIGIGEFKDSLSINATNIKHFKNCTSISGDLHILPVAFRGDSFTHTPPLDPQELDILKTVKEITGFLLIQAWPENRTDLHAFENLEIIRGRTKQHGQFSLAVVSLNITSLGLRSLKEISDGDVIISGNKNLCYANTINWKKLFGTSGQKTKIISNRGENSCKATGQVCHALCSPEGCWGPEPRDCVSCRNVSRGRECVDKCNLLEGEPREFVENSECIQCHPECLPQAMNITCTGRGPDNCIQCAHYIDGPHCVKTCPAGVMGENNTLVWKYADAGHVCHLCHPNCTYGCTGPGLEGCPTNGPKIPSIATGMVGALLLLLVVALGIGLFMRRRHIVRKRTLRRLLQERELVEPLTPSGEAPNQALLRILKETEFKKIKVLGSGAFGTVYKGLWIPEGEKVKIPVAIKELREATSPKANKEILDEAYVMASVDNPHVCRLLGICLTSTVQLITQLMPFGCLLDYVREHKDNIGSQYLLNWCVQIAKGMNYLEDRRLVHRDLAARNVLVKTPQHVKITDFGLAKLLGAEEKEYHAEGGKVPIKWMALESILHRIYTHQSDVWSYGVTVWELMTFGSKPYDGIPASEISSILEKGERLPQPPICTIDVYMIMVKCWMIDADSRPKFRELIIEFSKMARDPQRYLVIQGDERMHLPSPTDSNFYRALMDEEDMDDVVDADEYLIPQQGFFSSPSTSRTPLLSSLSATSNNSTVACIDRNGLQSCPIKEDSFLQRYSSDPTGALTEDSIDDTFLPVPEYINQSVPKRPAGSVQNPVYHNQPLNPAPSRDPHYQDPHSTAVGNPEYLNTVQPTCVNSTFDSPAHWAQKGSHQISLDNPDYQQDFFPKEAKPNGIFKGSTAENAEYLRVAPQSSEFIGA
Chain of Fibroblast growth factor 10 (Homo sapiens) (O15520 whole entry, looked up): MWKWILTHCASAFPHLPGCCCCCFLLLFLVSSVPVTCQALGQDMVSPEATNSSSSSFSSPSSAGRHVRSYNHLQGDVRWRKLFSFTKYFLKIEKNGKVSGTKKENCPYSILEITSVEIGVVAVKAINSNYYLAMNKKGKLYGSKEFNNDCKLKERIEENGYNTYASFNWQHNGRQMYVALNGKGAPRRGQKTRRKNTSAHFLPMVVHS
Chain of Left-right determination factor 2 (Homo sapiens) (O00292 whole entry, looked up): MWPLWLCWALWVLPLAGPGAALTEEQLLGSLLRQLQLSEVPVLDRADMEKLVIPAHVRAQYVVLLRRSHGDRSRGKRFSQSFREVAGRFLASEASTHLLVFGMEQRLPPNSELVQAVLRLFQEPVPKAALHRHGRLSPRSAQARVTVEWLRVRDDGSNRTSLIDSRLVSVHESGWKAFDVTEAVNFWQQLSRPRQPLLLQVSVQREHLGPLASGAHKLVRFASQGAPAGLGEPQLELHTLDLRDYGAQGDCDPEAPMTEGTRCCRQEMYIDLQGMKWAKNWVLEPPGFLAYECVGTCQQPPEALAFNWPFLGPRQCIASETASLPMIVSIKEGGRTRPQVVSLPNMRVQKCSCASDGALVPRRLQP
Chain of Dickkopf-related protein 1 (Homo sapiens) (O94907 whole entry, looked up): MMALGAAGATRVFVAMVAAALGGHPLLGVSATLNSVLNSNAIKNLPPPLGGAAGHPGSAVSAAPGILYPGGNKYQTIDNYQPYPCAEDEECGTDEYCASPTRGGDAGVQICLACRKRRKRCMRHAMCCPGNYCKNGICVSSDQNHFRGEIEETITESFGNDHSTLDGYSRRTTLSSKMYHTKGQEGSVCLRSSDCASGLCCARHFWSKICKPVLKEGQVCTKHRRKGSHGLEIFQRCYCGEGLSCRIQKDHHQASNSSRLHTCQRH
Chain of Torsin-1A-interacting protein 1 (Homo sapiens) (Q5JTV8 whole entry, looked up): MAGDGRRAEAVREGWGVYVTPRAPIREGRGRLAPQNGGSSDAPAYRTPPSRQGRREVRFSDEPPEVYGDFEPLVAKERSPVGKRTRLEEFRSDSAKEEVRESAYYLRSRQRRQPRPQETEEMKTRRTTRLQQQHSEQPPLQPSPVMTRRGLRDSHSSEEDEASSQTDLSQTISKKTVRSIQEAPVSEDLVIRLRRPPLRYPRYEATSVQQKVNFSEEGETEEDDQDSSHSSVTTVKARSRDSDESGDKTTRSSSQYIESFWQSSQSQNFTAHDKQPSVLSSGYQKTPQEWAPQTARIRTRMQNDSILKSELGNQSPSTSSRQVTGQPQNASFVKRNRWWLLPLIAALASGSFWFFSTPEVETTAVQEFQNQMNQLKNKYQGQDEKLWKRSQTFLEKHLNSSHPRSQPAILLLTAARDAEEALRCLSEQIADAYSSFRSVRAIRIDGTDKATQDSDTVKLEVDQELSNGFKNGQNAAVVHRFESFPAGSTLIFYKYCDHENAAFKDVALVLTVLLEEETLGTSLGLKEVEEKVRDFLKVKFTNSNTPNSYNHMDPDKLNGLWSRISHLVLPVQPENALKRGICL

| SMILES | composite z-score [1] | composite z-score [2] | composite z-score [3] | z-score [4] | composite z-score [5] | composite z-score [6] | composite z-score [7] | composite z-score [8] | composite z-score [9] | composite z-score [10] | composite z-score [11] | z-score [12] | composite z-score [13] | composite z-score [14] | composite z-score [15] | composite z-score [16] | composite z-score [17] | composite z-score [18] | composite z-score [19] | composite z-score [20] |
| --- | --- | --- | --- | --- | --- | --- | --- | --- | --- | --- | --- | --- | --- | --- | --- | --- | --- | --- | --- | --- |
| CCOC(=O)CCN1C(=O)[C@H]2[C@H]3[C@H](O)[C@H](O)CC(=NNC(=O)OCC)[C@@H]3CC[C@H]2C1=O | 0.238 | -0.0567 | -0.0213 | 0.519 (inactive) | 0.283 | 0.0666 | 0.209 | 0.0654 | -0.0149 | -0.772 | 0.582 | 0.374 | 0.354 | 0.0089 | -1.05 | 0.0511 | -0.273 | 0.0234 | -0.0895 | 0.353 |
| CC(=O)OC[C@H]1O[C@H](C#CC(C)(C)C)C=C[C@@H]1OC(C)=O | 0.731 | 0.202 | -0.508 | 1.16 (inactive) | 0.871 | 0.225 | 0.274 | 1.31 | 0.535 | -0.209 | 1.31 | -1.94 | 0.934 | 0.957 | 0.189 | -0.191 | 0.0596 | -0.433 | 0.852 | 1.09 |
| C=CCN(CCCCC)C(=O)C(c1cccs1)N(CCOCCO)C(=O)/C=C\C(=O)O (stereo not given) | 0.0427 and 0.42 | -0.588 and -0.228 | 0.658 and 0.6 | -0.841 (inactive) and -1.36 (inactive) | -1.6 and -0.98 | -0.918 and -0.491 | -1.05 and -0.766 | -0.411 and -0.744 | -1.04 and -1.54 | -1.79 and -0.36 | -1.74 and -0.0507 | -0.572 and 0.96 | -0.828 and -1.56 | -1.04 and -0.776 | -0.408 and 0.326 | -0.135 and -0.199 | -0.223 and -0.283 | -0.308 and 0.0644 | -0.922 and -0.405 | -0.676 and 1.14 |
| C=CCN(CCCCC)C(=O)C1N(CCCCCCO)C(=O)C2C(C(=O)O)C3C=CC21O3 (stereo not given) | 1.34 and 1.33 | -0.3 and -0.257 | 0.933 and 0.677 | -0.372 (inactive) and 0.305 (inactive) | -1.23 and -1.99 | -0.699 and -1.32 | -1.76 and -2.1 | -2.21 and -0.897 | -3.08 and -2.95 | -0.194 and -1.46 | -0.37 and -0.151 | -0.415 and -0.545 | -0.978 and -2.49 | -1.53 and -0.747 | -0.155 and 0.379 | -0.256 and -0.258 | -0.0626 and -0.156 | -0.0784 and -0.208 | 0.257 and -1.03 | -1.31 and -1.22 |
| COC(=O)[C@H](C)NC(=O)CCC1CC(OC(=O)NCCc2ccc(F)cc2)CC2(CCCC(COC(=O)NCCCN3CCCC3=O)O2)O1 (stereo not given in full) | 1.07 | -0.0361 | 0.778 | -0.247 (inactive) | 1.14 | 1.28 | 0.597 | 1.36 | 1.44 | -0.0362 | 1.39 | -2.21 | 1.21 | 0.95 | -0.387 | -0.172 | 0.0278 | 0.33 | 1.05 | 1.14 |
| CC(C)=NO[C@@H](C)c1cc(-c2c(C)cc(C)cc2C)no1 | 0.624 | -0.0037 | 0.0373 | -1.47 (inactive) | 0.0369 | -0.166 | -0.0855 | -0.234 | -0.289 | 0.952 | -0.379 | -0.527 | 0.192 | -0.35 | -0.264 | -0.152 | 0.0899 | -0.242 | 0.1 | 0.282 |
| Cc1cc2c(nc1C)CCCN2CC(C)ON=C[C@@H](C)[C@H](OCc1ccccc1)C(C)C (stereo not given in full) | -0.146 | -0.14 | -0.499 | 0.332 (inactive) | -0.375 | -0.857 | 0.0333 | -0.0161 | 0.227 | 0.622 | -1.88 | -1.26 | 0.339 | -0.398 | -0.304 | -0.0125 | -0.0035 | 0.0811 | -0.0342 | -0.0161 |
| C[N+](C)(C)CCCCCCNC(=O)[C@H]1C[C@H]2C(=O)N[C@@H](CCCC[N+](C)(C)C)C(=O)N2[C@H]1c1ccc(O)cc1 | 0.819 and 1.44 | -0.359 and -0.0843 | -0.304 and 0.224 | -0.616 (inactive) and -0.146 (inactive) | 0.508 and -0.456 | -0.253 and -0.528 | 0.28 and -0.409 | 0.41 and -0.414 | 0.867 and 0.455 | 0.469 and 1.16 | -0.113 and 0.0498 | -0.0901 and 0.0595 | 0.633 and -0.0601 | -0.616 and -0.416 | -0.452 and -1.03 | -0.13 and -0.14 | -0.124 and 0.0326 | 0.0637 and -0.303 | -0.0201 and -0.413 | 1.02 and -1.54 |
